Screening results from PubChem.
The list is not random: actives were taken first. Their share in the collection is about 7%.
D3 ag: activates the human D3 dopamine receptor | P35462 | 0.58% of 410,000 active | max activation, % | AID 652048 | D3R DiscoveRx beta-arrestin cells, luminescence, 90 min; in the data active = max activation above about 30%; also: 0% is about no effect
Target sequence (P35462 whole entry, looked up): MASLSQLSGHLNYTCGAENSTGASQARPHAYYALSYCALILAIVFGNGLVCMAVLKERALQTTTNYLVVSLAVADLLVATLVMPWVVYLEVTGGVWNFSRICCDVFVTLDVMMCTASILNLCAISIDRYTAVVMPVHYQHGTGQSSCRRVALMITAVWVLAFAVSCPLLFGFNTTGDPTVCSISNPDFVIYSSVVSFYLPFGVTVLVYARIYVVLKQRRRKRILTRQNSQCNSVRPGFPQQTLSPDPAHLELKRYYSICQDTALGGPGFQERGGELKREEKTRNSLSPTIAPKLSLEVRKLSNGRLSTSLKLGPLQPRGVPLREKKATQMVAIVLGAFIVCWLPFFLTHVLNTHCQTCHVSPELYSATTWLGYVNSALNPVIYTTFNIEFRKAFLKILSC
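Agonist-mode cell screen: cells plated at 1500/well and incubated overnight at 37 °C, then exposed to library compounds for 90 min at 37 °C. Detection reagent was added for 30–60 min at room temperature, and luminescence was read.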
DRD3 antagonist: D3 dopamine receptor (human) antagonism; 2.5% of 360,000 active; P35462; D3R cells, DiscoveRx beta-arrestin luminescence, antagonist mode; stronger effect = lower value; max response, negative = inhibition, %; AID 652054; in the data active = max response below about -50%; inconclusive = no clear call, values can overlap the other calls; also: % is scaled to controls: 0 for no effect and ±100 for the full control effect
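Cells plated overnight at 1500 cells/well, then exposed to library compounds with dopamine controls for 90 minutes at 37 degrees C. DiscoveRx reagent added for 30–60 minutes at room temperature; luminescence read, quantitative HTS format.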
IL1B secr inh: blocks inflammasome-driven IL-1 beta release; THP-1 LPS/ATP IL-1B secretion, AlphaLISA, 16 h; stronger effect = lower value; activity change, % at 57.5 µM; 4.7% of 360,000 active; AID 743279; in the data active = activity change below about -50%; inconclusive = mostly about -30% to -49%; also: % is scaled to controls: 0 for no effect and ±100 for the full control effect
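Secreted IL-1B measured by AlphaLISA bead assay after 16 h compound exposure of THP-1 cells; compounds (final up to 57.5 uM) added 1 h before LPS (250 ng/mL) and ATP (1.25 mM) stimulation; lower signal means less secretion.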
a7 integrin act: activators of alpha7 integrin expression for muscular dystrophy; alpha7betagal myoblasts, beta-gal FDG fluorescence, 48 h; Potency, µM (highest dose often 38.3 µM), for inactives: top-dose activation, actives largely listed as activators; 0.064% of 350,000 active; AID 624291;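 also: potency is read from the fitted curve at half-maximal effect; 100% = response of the positive control SU9516; nearly all actives have a fitted effect of over 60% in size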
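alpha7betagal+/- myoblasts (passage 13, 250/well) treated 48 h at 37C with compounds at 1:260 dilution of DMSO stock. Lysed, then beta-galactosidase activity read as FDG fluorescence (ex 480/em 540) after 30 min, with pre-read for autofluorescence.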
ATXN2 expr inh: ATXN2 expression inhibition | HEK-293 ATXN2-luciferase reporter, luminescence, 24 h | Potency, µM (highest dose often 57 µM), inactives show at the top dose activity change, negative = inhibition, usual class: inhibitors | 0.72% of 360,000 active; also: potency is read from the fitted curve at half-maximal effect; % is scaled to controls: 0 for no effect and ±100 for the full control effect; nearly all actives have a fitted effect of over 55% in size
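ATXN2-luciferase reporter cells (luciferase flanked by upstream and downstream ATXN2 gene portions) were treated 24 h at 37 °C with compounds at up to 57 uM. SteadyGlo luminescence gave expression; GF-AFC fluorescence gave viability.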
ATXN viability: cell viability loss in ATXN counter-screen; S2 cells (HEK-293 line with an ATXN2-luciferase reporter) viability, CellTiter-Fluor protease fluorescence, 24 h; Potency, µM (titrated, usually from 56.7 µM), most hits filed as cytotoxic; 0.49% of 400,000 active; also: potency is read from the fitted curve at half-maximal effect; nearly all actives have a fitted effect of over 40% in size
An asterisk follows results filed as active; i = inactive; ? = inconclusive; . = not tested or not shown. Unless noted, calls follow the shape of the dose curve; as a rule, active = well fitted curve in the direction sought with a large enough effect; inconclusive = small, poorly fitted or top-dose-only effect, or another doubt; inactive = no such curve, though single readings can be large; an effect the other way counts as inactive or inconclusive.

SMILES | D3 ag | DRD3 antagonist | IL1B secr inh | a7 integrin act | ATXN2 expr inh | ATXN viability
COc1ccc(CNC(=O)Cn2c(=O)oc3cc(S(=O)(=O)N4CCCC4)ccc32)cc1 | 8 | 3 | -6 | 3% | 2% | i
CN1CCN(C2OC(=O)c3ccccc32)CC1 (centres undefined) | -11 | -11 | -3 | 6% | -8% | i
CCCN1C2CCCC1CC(NC(=O)c1ccc(F)cc1)C2 (centres undefined) | -2 | 21 | -4 | -31% | -1% | i
Cc1ccc(CNC(=O)C2CC(=O)N(C3CCCCCC3)C2)cc1 (centres undefined) | -7 | -5 | 14 | -1% | -4% | i
COc1ccc(NC(=O)c2ccc(F)cc2)cc1S(=O)(=O)Nc1cc(C)ccc1Br | 5 | 4 | -26 | -16% | ? | ?
CCOC(=O)N1CCN(S(=O)(=O)c2ccc(F)c(C(=O)Nc3ccc(C)c(Cl)c3)c2)CC1 | -9 | -19 | -70* | -12% | -10% | i
O=C(CSc1nc(O)c(C(c2ccccc2)c2ccccc2)c(=O)[nH]1)N1CCOCC1 | -18 | -62* | ? | 0% | 4% | i
COc1ccc(N2CCN(CCCNC(=O)Cn3c(=O)c4cccn4c4cccnc43)CC2)cc1 | -6 | ? | -12 | -12% | . | ?
COc1ccc(CN2CCC(C(=O)Nc3ccc(Oc4cccnc4)cc3)CC2)cc1 | -8 | -26 | i | 6% | -12% | i
COc1cc(NC(=O)CN(C)S(=O)(=O)c2ccc3c(c2)CC(C)N3C(C)=O)cc(OC)c1OC (centres undefined) | -3 | 14 | 1 | 10µM* | 3% | i
O=C(CSc1nc2c(sc3ccccc32)c(=O)n1CCO)NCC1CCCO1 (centres undefined) | 2 | 2 | 5 | -15% | 2% | ?
COC(=O)c1cc(=O)n(CCc2ccc(OC)c(OC)c2)c(=Nc2ccc(F)c(Cl)c2)s1 | -6 | -9 | -104* | -3% | ? | ?
C[C@]12c3[nH]c4cc(-c5ccco5)ccc4c3CCN1C(=O)[C@@H](CC(=O)NCCC1=CCCCC1)C[C@@H]2C(=O)N1CCOCC1 | 11 | 7 | 0 | -22% | 0% | ?
Cc1ccc(OCCNC(=O)[C@H]2O[C@@H](n3ccc(=O)[nH]c3=O)[C@H](O)[C@@H]2O)cc1C | 2 | 17 | 0 | . | 9% | i
CC(C)c1cc(C(=O)Nc2cccc(C(F)(F)F)c2)no1 | -4 | -53* | 20 | 8% | 13% | i
CCCOc1ccc(C(=O)NNC(=S)NC(=O)CC)cc1 | -14 | ? | 55 | -51% | 28µM* | .
C=CCNC(=O)/C(C#N)=C/c1c(C)nn(-c2ccc(Cl)cc2)c1Cl | 0 | 14 | -57* | -63% | . | i
Cc1ccc(C(=O)NCC(=O)N2CCC(Cc3ccccc3)CC2)cc1 | 2 | 6 | -69* | 7% | 3% | i
COc1ccc(-c2csc(NC(=O)CSc3n[nH]c(C)n3)n2)cc1 | -2 | 0 | -91* | 13% | -3% | i
Cc1cc(N/N=C/c2ccc(F)cc2)nc(NCc2ccccc2)n1 | -13 | 8 | -96* | -23% | 37% | i
CC1CCN(C(=O)CCC(=O)N2CC(C)Oc3ccccc32)CC1 (centres undefined) | 0 | 2 | 12 | ? | 0% | i
CCc1ccc(Nc2n[n+](-c3ccccc3)c(-c3cccc(C)c3)s2)cc1 | -6 | -52* | -20 | -31% | -15% | ?
CN1/C(=C\C=[N+](C)c2ccccc2)C(C)(C)c2ccccc21 | -5 | 4 | -95* | ? | 7.1µM* | 11µM*
COc1ccccc1NC(=O)Cn1c(=O)n2nc(C)nc2c2ccccc21 | 1 | 8 | 18 | 0% | 2% | i
C[C@H](CO)N1C[C@H](C)[C@H](CN(C)Cc2ccncc2)Oc2ccc(NC(=O)Nc3ccc(C(F)(F)F)cc3)cc2CC1=O | -3 | -28 | -10 | -44% | ? | 28µM*
SMILES | D3 ag | DRD3 antagonist | IL1B secr inh | a7 integrin act | ATXN2 expr inh | ATXN viability
Cc1ccc2c(c1)C(=O)N1[C@H]3c4cc(Cl)ccc4OC[C@@H]3[C@H](c3ccccc3)[C@]1(C)C(=O)N2 | 17 | -3 | -29 | -3% | -10% | i
CN(C)CC(O)c1ccc(C=Cc2ccc(Cl)cc2)cc1 (centres undefined) | 0 | ? | -92* | -74% | ? | .
OCCNc1c2ccccc2nc2ccccc12 | 4 | 5 | -8 | -68% | 19µM* | .
COc1ccc(CNC(=O)c2nc(S(=O)(=O)Cc3ccccc3)ncc2Cl)cc1 | -5 | -97* | -99* | -84% | . | 18µM*
COc1cccc(/C=C/C(=O)OCC(=O)NCCC2=CCCCC2)c1 | 5 | 6 | 20 | 1% | -22% | i
C=CCn1c(O)c(C2=c3ccccc3=NC2=O)c2ccccc21 | -24 | -65* | 0 | -55% | ? | i
CCOC(=O)c1ccc(NS(=O)(=O)c2cccc3nsnc23)cc1 | -8 | -10 | 13 | 11% | -12% | i
c1ccc(-n2cccc2CNC2CCCCC2)cc1 | -15 | ? | ? | 9% | -8% | i
CCSc1ncc(C)cc1[N+](=O)[O-] | -3 | -1 | 23 | 2% | 11% | i
CCOc1ccccc1Nc1ccnc2cc(Cl)ccc12 | -2 | 5 | -88* | -22% | ? | ?
COC(=O)c1ccc(NC(=O)Nc2cccc(F)c2)cc1 | 9 | 4 | -92* | -38% | 3% | i
Cc1[nH]n2c(=O)c3c(nc2c1-c1ccc(Cl)cc1)CCC3 | -13 | -87* | 5 | -12% | ? | i
CN1CCN(CCOCCOc2c(Cl)cc(Cl)cc2Cl)CC1 | -45 | ? | -8 | -27% | -5% | .
O=C(/C=C/c1cc2ccccc2o1)c1ccccc1O | -9 | -23 | -102* | 3% | 50% | i
CCC(C)N(C(=O)CSc1nc(-c2cccs2)nc2ccccc12)C1CCS(=O)(=O)C1 (centres undefined) | -7 | 31 | -83* | 17% | 13% | i
CCCOC(=O)c1c(NC(=O)/C=C/c2cnn(C)c2C)sc(C(=O)OC)c1C | 17 | -77* | 0 | -7% | 4% | i
CCN(CC)S(=O)(=O)c1ccc(NCCCn2ccnc2)c([N+](=O)[O-])c1 | 4 | 5 | -12 | 15% | -21% | ?
CC1Cc2ccccc2N1C(=O)/C=C/c1cccc(F)c1 (centres undefined) | 7 | 14 | -69* | 21% | 76% | i
CC1=NN(c2nc3ccccc3[nH]2)C(=O)C1Cc1ccccc1 (centres undefined) | 17 | 1 | 62 | -27% | 10µM* | ?
COc1ccc(Cl)c(S(=O)(=O)N2CCCC2)c1 | 1 | 0 | 19 | -2% | -5% | i
COc1ccc(/C=C/C(=O)Nc2ccccc2C(=O)O)cc1OC | -10 | . | . | . | ? | i
